Measured values taken from PubChem BioAssay AID2731 (National Center for Advancing Translational Sciences (NCATS), 2010).
Some of the results follow. Records with an inconclusive call do not appear. Calls of active or inactive are those of the source. Calls follow the shape of the dose curve; as a rule, active = well fitted curve in the direction sought with a large enough effect; inconclusive = small, poorly fitted or top-dose-only effect, or effect the other way, or another doubt; inactive = no such curve, though single readings can be large or run the other way.

assay: High Content Assay for Compounds that inhibit the Assembly of the Perinucleolar Compartment: PC3M Caspase 3/7 Activation; details: PC3M-GFP caspase 3/7 activation, luminescence, 24 h; series mostly up to 46.1 µM
Description: High Content Assay for Compounds that inhibit the Assembly of the Perinucleolar Compartment NIH Chemical Genomics Center [NCGC] NIH Molecular Libraries Probe Centers Network [MLPCN] MLPCN Grant: MH082371-01A2 Assay Submitter (PI): Sui Huang, Northwestern University, Feinberg School of Medicine, Cell and Molecular Biology, Chicago, Illinois. The perinucleolar compartment (PNC) is a non-membrane-bound nuclear subdomain that is associated with but structurally distinct from the nucleolus. The PNC is a heritable trait, in which the number of PNCs per cell in daughter cells often mimics that of their mother cells. The PNC is heterogeneous in shape, is stable through interphase, disassembles during mitosis, and reassembles in early G1. The PNC is concentrated with newly synthesized RNA polymerase III (pol III) RNAs (MRP RNA, RNAse P H1 RNA, hY RNAs[hY1, 2, 5], Alu RNA, and SRP [7SL] RNA) and RNA binding proteins (nucleolin, PTB, CUG-BP, KSRP, Raver1, Raver2, and Rod). […] Extensive in vitro studies have shown that the PNC is unique to tumor cells and preferentially forms in tumor cells derived from solid tissues. Examination of cancer cell lines from various origins and malignant capacities has shown that PNC prevalence correlates with the malignancy of tumors and has the potential to be developed as a pan-cancer prognostic marker. […] Although the PNC is associated with a DNA locus and a handful of components have been identified, much remains to be investigated regarding the structure and function of the PNC and its mechanistic link to cancer. We have previously shown that PNC prevalence reduction is a valid strategy to identify compounds that can be used to study the structure and function of the PNC. It is necessary, however, to create a screening platform that is able to test a large number of compounds in an automated fashion. Here we report the development and robustness of an automated whole-cell phenotypic image-based screening assay that is capable of identifying such compounds. We conducted a followup assay to measure the effects of the lead candidates on Caspase 3/7 activation using a luminescent Caspase kit (Caspase 3/7 Glo). The highly metastatic PC3M-GFP reporter cell line was used in this study.
Caspase 3/7 Assay 1. Cells at a density of 75-90% confluency in T175 flasks were harvested using 7 ml TrypLE Express cell dissociation reagent. After dissociation (5 minutes room temperature incubation) 10 ml of complete media was added to the TrypLE/cell suspension. The liquid was transferred to a 50 ml Conical tube and cells were pelleted at 1000 RPM for 5 min. Supernatant was removed and cells were resuspended to a final density of 150-200 cells/ul in complete media. 2. Cells were plated in 5 ul volume (2000 cells/well) into 1536 well White solid bottom plates and allowed to recover and adhere at 37 C in a humidified 5% CO2 incubator for 4 hours. 3. After 4 hour incubation, compound libraries (23 nl of […] in columns 5-48) were transferred to the plates in duplicate using a 1536 well pintool. Camptothecin positive control (59 uM final) was added to column 2 and 1:3 dilutions of camptothecin was added to column 3. DMSO negative controls were present in columns 1 and 4. 4. After a 24 hour incubation in the 37 C incubator, all wells were treated with 3 ul of Caspase Glo 3/7 reagent using a multidrop combi dispenser (ThermoFisher). Bubbles that formed during dispensing were removed by spinning the plates for 1 minutre at 1500 RPM on a table top centrifuge. Plates were incubated at room temperature for 5 minutes. 5. Luminescencent signal was detected on a Viewlux CCD based imager (PerkinElmer) with a clear filter and a 30 second integration time. The The PC3M cell line stably expressing the PTB-GFP was provided by Sui Huang of Northwestern University. The media and cell culture reagents were purchased from Invitrogen (Carlsbad, CA). […]

outcome, inactive:
COC(=O)C1=C(C)N(c2ccc(Br)cc2)C(=O)/C1=C\c1ccco1
CCOC(=O)c1c(-c2cccc(C)c2)csc1NC(=O)c1c(-c2ccccc2)noc1C
CC1(c2cccc([N+](=O)[O-])c2)CC(C)(C)N(C(=O)c2ccccc2)c2ccccc21 (stereo unspecified)
N=c1c2c(-c3ccccc3)c(-c3ccccc3)n(Cc3ccccc3)c2ncn1CCCO
Cn1c2ccccc2c(=O)c2c(=O)n(Cc3ccco3)c(COc3ccccc3)nc21
COC(=O)c1ccc(CSc2ccccc2C)o1
